Screening results from PubChem BioAssay.
GLP-1R agonist = activates the human GLP-1 receptor; P43220; HEK293 GLP-1R CRE-luciferase, luminescence, 4-6 h; cells express a hypersensitive GLP-1R form; Potency, µM (titrated, usually from 45.6 µM), most hits filed as activators; 380,000 tested, 0.007% active
Target sequence (P43220 whole entry, looked up): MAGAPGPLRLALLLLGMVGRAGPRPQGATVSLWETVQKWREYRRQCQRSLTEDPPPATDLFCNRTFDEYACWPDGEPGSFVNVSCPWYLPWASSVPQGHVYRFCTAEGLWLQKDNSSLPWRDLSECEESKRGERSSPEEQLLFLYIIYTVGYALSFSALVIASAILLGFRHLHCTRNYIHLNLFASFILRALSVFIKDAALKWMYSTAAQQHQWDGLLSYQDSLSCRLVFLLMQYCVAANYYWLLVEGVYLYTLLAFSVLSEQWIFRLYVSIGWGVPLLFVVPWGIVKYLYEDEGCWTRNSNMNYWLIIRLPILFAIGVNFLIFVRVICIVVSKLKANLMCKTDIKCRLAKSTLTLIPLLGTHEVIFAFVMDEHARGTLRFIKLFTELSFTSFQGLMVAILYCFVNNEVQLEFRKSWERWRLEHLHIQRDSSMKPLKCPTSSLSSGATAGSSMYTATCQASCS
GLP1R inv ag = GLP-1 receptor (human) inverse agonism; 410,000 tested, 1.6% active; HEK293 GLP-1R CRE-luciferase, luminescence, 24 h; GLP-1R form is constitutively active; P43220; Potency, µM (top dose mostly 38.3 µM), hits mostly inhibitors; also: nearly all actives have a fitted effect of over 55% in size
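Readout was luciferase luminescence, measured 12 min after detection reagent at room temperature. Beforehand, GLP-1R reporter HEK293 cells had sat 12 h, then received compounds for 24 hr at 37 deg C.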
HEK293 tox = cytotoxicity in counter-screen for GLP-1R inverse agonists | HEK293 cAMP-luciferase reporter cells, luminescence, 24 h | Potency, µM (doses to about 38.3 µM), usual class: inhibitors | 410,000 tested, 0.13% active;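 also: loss of luciferase light is scored as toxicity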
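MLSMR compounds, 24 hr on cells at 37 deg C/5% CO2; luminescence after luciferase reagent (12 min RT). Inhibition counted as the undesired cytotoxic outcome.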
Numbers stand for hits; i = inactive; ? = inconclusive; nt = no result given; [ ] = remark or other dose. Only some compounds are listed: those with a hit (about 1.7% of all), similar ones and a draw of the others. Calls follow the shape of the dose curve; as a rule, active = well fitted curve in the direction sought with a large enough effect; inconclusive = small, poorly fitted or top-dose-only effect, or another doubt; inactive = no such curve, though single readings can be large; an effect the other way counts as inactive or inconclusive.

SMILES	GLP-1R agonist	GLP1R inv ag	HEK293 tox
CCCCn1cnc2c(SCc3ccccc3Cl)nc(N)nc21	i	10µM	i
COc1ccc(NC(=O)CCS(=O)(=O)c2ccccc2Cl)cc1S(=O)(=O)Nc1ccc(Cl)cc1	i	6.3µM	i
Cc1cccc(OCC(=O)Nc2ccc(C(=O)OCc3cc(=O)n4nc(C5CC5)sc4n3)cc2)c1	nt	i	i
C[C@H](NC(=O)C1CCN(S(=O)(=O)c2ccccc2)CC1)C(=O)NCc1ccncc1	i	i	i
CCCc1nnc(NS(=O)(=O)c2ccc(C)cc2)o1	i	i	i
COc1ccc(Cn2c(O)c(C=Nc3ccccc3)c3ccccc3c2=O)cc1	i	i	i
O=C(CSc1nnc(-c2ccco2)n1Cc1ccccc1)OC1CCCCC1	i	10µM	i
O=C(CCCN1C(=O)/C(=C\c2cccc(Br)c2)SC1=S)Nc1ccc(C(=O)O)cc1	i	?	i
C[C@]1(O)CC(=O)C=C[C@H]1Nc1ccccc1	i	?	?
CC1(C)CC(=O)C(N=Nc2cc(Cl)c(Cl)c(Cl)c2)=C(O)C1	i	i	i
Cc1csc(NC(=O)c2c(-c3c(F)cccc3Cl)noc2C)n1	i	?	i
COc1cc(/C=N/Nc2nc(Nc3ccccc3)nc(N3CCOCC3)n2)ccc1OC(=O)c1ccco1	i	4.5µM	i
CCOC(=O)CNC(=O)c1ccc(-c2nn(C)c(=O)c3ccccc23)cc1	i	i	i
CC(=O)N1c2ccc(S(=O)(=O)N3CCC(C(=O)NCc4ccccc4)CC3)cc2CC1C (stereo not given)	i	i	i
COc1cccc(CNC(=O)CCC2CCCN(Cc3cc4ccccc4o3)C2)c1 (stereo not given)	i	11µM	i
COc1cc(CNCCN2CCOCC2)ccc1OCc1cccc(Cl)c1	i	?	i
CCOC(=O)c1noc2ncnc(N(CCC(=O)OC)c3ccccc3)c12	nt	i	i
CN(CCNC(=O)c1c[nH]c2c1ccc1ccccc12)CCNC(=O)c1c[nH]c2c1ccc1ccccc12	i	?	?
COc1ccc(-n2ncc(C(=O)Nc3ccc4c(c3)OCO4)c2C2CCN(C(=O)OC(C)(C)C)CC2)cc1	nt	i	i
Cc1ccc(S(=O)(=O)N(C)c2ccc(OCc3cccc(C)c3)cc2)cc1	i	2.8µM	i
O=C(NCCc1cccs1)c1ccc(Cn2c(SCc3ccc(F)cc3)nc3cccnc32)cc1	nt	i	i
CCC/C=C/c1ccc(CN2C(C(C)C)C(=O)N(Cc3cn(Cc4ccco4)nn3)CCS2(=O)=O)cc1 (stereo not given)	i	?	i
COc1ccccc1Nc1nc(-c2cccnc2)cs1	i	?	i
O=C(Cn1ncc(Cl)c(Cl)c1=O)c1ccc(Cl)cc1	i	i	10µM
COc1cc(Br)cc(/C=N/NC(=O)Cc2ccc(C(F)(F)F)cc2[N+](=O)[O-])c1O	i	?	0.5µM
SMILES	GLP-1R agonist	GLP1R inv ag	HEK293 tox
CCCn1c(SCc2nc(-c3ccccc3OCC)no2)nnc1-c1ccc(Cl)cc1	nt	10µM	i
Cc1c(Cl)cccc1NC(=O)CN(C1CCCCC1)S(C)(=O)=O	i	i	i
Cc1cc(Br)ccc1NC(=O)CNC(=O)CN1C(=O)NC2(CCCCCC2)C1=O	i	i	i
COc1ccccc1NC(=O)Nc1nc(CC(=O)Nc2ccc(OC)c(OC)c2)cs1	i	i	i
Nc1nc(N)c2cc(Sc3ccc(Cl)cc3)ccc2n1	i	?	?
Nc1nc(SCc2ccccc2)c2ncn(Cc3ccccc3)c2n1	i	7.94µM	i
COC(=O)c1c(-c2ccccc2)csc1N	i	i	i
CCOc1ccc(C(=O)Nc2cc(C)ccn2)cc1	i	4µM	i
COc1ccc(CCNC(=O)c2cc(Nc3cc(C)cc(C)c3)nc3ccccc23)cc1OC	i	4.5µM	i
COc1ccccc1NC(=O)Nc1nc(CC(=O)N2CCN(c3ccccc3OC)CC2)cs1	i	?	?
NC(=O)c1ccnc2c(O)cccc12	i	nt	nt
Oc1ccc(NCc2ccccc2OCc2ccccc2F)cc1	11µM	i	?
CC1CCCCN1CCCNC(=O)c1ccc2c(c1)NC(=O)CN2C (stereo not given)	i	i	i
CNS(=O)(=O)c1cn(CC(=O)N2CCN(c3ccc(Cl)cc3)CC2)cc1S(=O)(=O)NC	nt	i	i
Fc1ccccc1C1c2cccn2CCN1C(=S)Nc1ccc(Br)cc1 (stereo not given)	i	4.5µM	?
O=C(O)CC(CC(=O)Nc1ccc(-n2ccc(C(F)(F)F)n2)cc1)c1ccccc1 (stereo not given)	i	i	i
COc1ccccc1C(=O)COC(=O)Cn1[nH]c(=O)c2ccccc2c1=O	i	i	i
Cc1ccc(-n2c(C)cc(/C=N/NC(=O)CN(c3ccc(C)cc3C)S(C)(=O)=O)c2C)cc1	i	10µM	i
N#Cc1c(-c2ccccc2)c(-c2ccccc2)nn(CC(=O)NNC(=O)Nc2ccccc2)c1=O	i	?	?
COc1ccc(NC(=O)N2CCN(c3cccc(C(F)(F)F)c3)CC2)cc1	i	i	i
Cc1ccc(OCCNC(=O)c2cccc(S(=O)(=O)NCc3ccccc3)c2)cc1	i	5.01µM	?
COc1ccc(C2Nc3ccccc3-c3nnc(SC)nc3O2)cc1C (stereo not given)	nt	i	i
CCc1cc(C(=O)OC)c(NC(=O)CN2CCN(C(=O)c3ccco3)CC2)s1	i	i	i
C=CC[C@@H](CC(=O)N(CCO)Cc1ccccc1)C(=O)N[C@@H](COC(=O)[C@@H](CC=C)CC(=O)OC(C)(C)C)Cc1c[nH]c2ccccc12	i	10µM	?
CCOC(=O)C(=O)N(C)c1c(CC)nc2c(OCc3cc(Cl)cc(Cl)c3)cccn12	i	?	i
SMILES	GLP-1R agonist	GLP1R inv ag	HEK293 tox
CN(C)c1ccc(C(=O)Nc2nc3c(s2)CCCC3)cc1	i	11.2µM	i
CCCS(=O)(=O)c1nc(S(=O)(=O)c2ccc(C)cc2)c(N2CCC(C)CC2)s1	i	?	i
Cc1ccc(Cl)cc1-n1ncc2c(NCCC3=CCCCC3)ncnc21	nt	8.9µM	i
CC[C@]12c3[nH]c4ccc(OC)cc4c3CCN1C(=O)C(CC(=O)NCCN1CCOCC1)C[C@@H]2C(=O)N1CCN(C(=O)c2ccco2)CC1 (stereo not given in full)	i	i	i
CN(C)CCCNc1cc(-c2ccccc2)nc2cc(-c3cccc(F)c3)nn12	i	3.55µM	?
Cc1ccc(C)c2[nH]c(=O)c(C(c3nnnn3CCc3ccccc3)N3CCOCC3)cc12 (stereo not given)	i	i	i
CCNC(=O)CC1C(=O)N(c2ccccc2)C(=O)N1CCC(C)C (stereo not given)	i	i	i
Cc1cc(C)c2c(CC(=O)Nc3nnc(CC(C)C)s3)coc2c1	nt	i	i
Cc1onc(-c2c(Cl)cccc2Cl)c1C(=O)Nc1ccc(Cl)cn1	i	1.8µM	i
Cc1c(NC(=O)c2cccc(NC(=O)COc3cccc(Br)c3)c2)c(=O)n(-c2ccccc2)n1C	i	i	i
COc1ccccc1N1C(=O)CSC1=NC(=O)c1ccccc1	i	i	i
CCCCN1CC(c2nc3ccccc3n2CCCCOc2cc(C)cc(C)c2)CC1=O (stereo not given)	nt	10µM	i
Cc1ccc(NC(=O)CN(C)C(=O)Cc2ccc(Cl)cc2Cl)cc1	i	?	i
